# Test results reported in PubChem BioAssay AID1942 (Johns Hopkins Ion Channel Center, 2009).
# The whole screen tested about 2,400 compounds, of which about 580 (24%) were called active. Only a sample is shown. Unmarked numbers belong to inactive results.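 Rule for the calls: active = activity change at or above the mean plus 3 SD of buffer wells without dofetilide, per plate; inactive = the rest.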
# Molecular target: Potassium voltage-gated channel subfamily KQT member 2 (Rattus norvegicus) (UniProt O88943)
# Assay: KCNQ2 potentiation in CHO cells – cell-based, FluxOR thallium flux, counter-screen for hERG block protector project, confirmation (AID 1942);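 note: normalized value minus buffer-control mean plus three SD of buffer wells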
# Conditions: FluxOR thallium flux fluorescence, at 10 µM, active compounds read high
# Sequence of Potassium voltage-gated channel subfamily KQT member 2 (Rattus norvegicus) (O88943 whole entry, looked up): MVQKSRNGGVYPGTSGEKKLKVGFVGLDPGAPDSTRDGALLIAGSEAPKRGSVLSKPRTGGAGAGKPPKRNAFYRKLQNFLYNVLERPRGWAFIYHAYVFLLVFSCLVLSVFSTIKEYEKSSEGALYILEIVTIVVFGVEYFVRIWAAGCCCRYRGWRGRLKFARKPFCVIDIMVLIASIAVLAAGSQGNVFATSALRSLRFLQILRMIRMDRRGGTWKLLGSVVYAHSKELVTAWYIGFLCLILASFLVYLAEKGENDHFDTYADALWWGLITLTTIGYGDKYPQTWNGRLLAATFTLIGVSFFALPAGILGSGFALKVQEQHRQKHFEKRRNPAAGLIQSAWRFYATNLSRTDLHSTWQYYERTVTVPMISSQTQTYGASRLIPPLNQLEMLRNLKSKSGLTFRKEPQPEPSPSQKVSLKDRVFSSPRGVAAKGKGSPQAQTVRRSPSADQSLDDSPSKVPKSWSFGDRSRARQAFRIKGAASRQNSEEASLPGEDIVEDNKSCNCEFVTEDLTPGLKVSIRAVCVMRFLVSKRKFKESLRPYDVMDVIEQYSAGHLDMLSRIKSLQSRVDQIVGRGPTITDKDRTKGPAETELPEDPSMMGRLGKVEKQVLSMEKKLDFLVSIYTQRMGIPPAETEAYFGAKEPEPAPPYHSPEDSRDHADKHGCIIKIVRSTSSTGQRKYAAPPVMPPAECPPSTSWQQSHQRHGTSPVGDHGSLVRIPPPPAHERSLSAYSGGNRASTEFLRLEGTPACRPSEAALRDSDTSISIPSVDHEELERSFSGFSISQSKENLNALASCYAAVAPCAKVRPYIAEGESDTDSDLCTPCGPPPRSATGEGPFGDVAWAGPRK
row,SMILES,"activity change, less the hit threshold"
1,Cc1ccccc1C(=O)NC(=S)Nc1sc2c(c1C#N)CCC(C)C2 (configuration not stated),-29%
2,O=C(c1ccccc1)c1nccn1-c1ccc(Cl)nn1,-7.9%
3,Cn1c2ccccc2c(=O)c2c(=O)n(Cc3ccco3)c(-c3ccc(Cl)cc3Cl)nc21,-29.7%
4,CC(Oc1ccc(Br)cc1Br)C(=O)Nc1cccnc1 (configuration not stated),-16.3%
5,COc1ccc(/C(C)=N/Nc2ccc(C(=O)O)cc2)c(OC)c1,-18.1%
6,Clc1ccc(Nc2nc3cccnc3s2)cc1,-20.7%
7,O=C(CCN1C(=O)/C(=C\C=C\c2ccccc2)SC1=S)Nc1ccc(C(=O)O)cc1,-12.3%
8,COc1ccc(NS(=O)(=O)c2ccc3ccccc3c2)c2ncccc12,-12.6%
9,CC1=CCC[C@@H]2[C@@](C)(CC/C(C)=C/C(=O)O)[C@H](C)CC[C@@]12C,-3.2%
10,COC(=O)Sc1nnc(-c2ccc(Br)cc2)o1,-1.8%
11,O=C1c2ccccc2C(=O)N1c1cccnc1,-14.6%
12,Cc1ccc(C)c(NC(=S)NC(=O)c2cncc(Br)c2)c1,-2.9%
13,CCCn1nnnc1NC(=O)c1cc(Cl)ccc1Cl,-33.4%
14,C=CCn1c(=S)[nH]c2sc3c(c2c1=O)CCCC3,46.1% (active)
15,Cc1ccc(F)cc1CNC(=O)C1CCC(=O)N(C2CC2)C1 (configuration not stated),-13.7%
16,CCOc1ccc2[nH]cc(S(=O)(=O)c3ccc(F)cc3)c(=O)c2c1,-19.1%
17,CCCn1c(SCN2C(=O)c3ccccc3C2=O)nc2cc(Cl)ccc2c1=O,21.1% (active)
18,CCC1Nc2ncnc(N3CCOCC3)c2N(Cc2ccc(C)cc2)C1=O (configuration not stated),-18.9%
19,O=C(NNC(=S)NC(=O)c1sc2ccccc2c1Cl)c1ccc(Cl)cc1,11.1% (active)
20,O=C(Cn1cnc2ccccc21)c1ccccc1,-11.5%
21,CCCCN(CCCC)C(=S)NC(=O)c1ccccc1Cl,89.6% (active)
22,C=CCn1c(SCC(N)=O)nc2scc(-c3ccc(C)o3)c2c1=O,1.7% (active)
23,O=C(NCc1ccc(Cl)cc1)C1CCN(S(=O)(=O)c2cccc3nonc23)CC1,-10%
24,CCCn1c(=S)[nH]c2ccc(C(F)(F)F)cc21,-3.6%
25,CCN(CC(=O)NCc1ccc(Cl)cc1)C(=O)CCOc1ccc(C)cc1,-24.3%

row,SMILES,"activity change, less the hit threshold"
1,C[C@@H]1CCCCCCCCCCC1=O,-18%
2,CCCCCCCC/C=C\CCCCCCCC(=O)O,-1%
3,FC(F)(F)c1cnc2c(c1)[nH]c(=S)n2-c1ccc(Cl)cc1,-2.4%
4,CCCSC(=S)c1c(C)[nH]n(-c2ccccc2)c1=O,49.7% (active)
5,Cc1ccc(C)c(Cn2c(O)c(N=NC(=S)Nc3ccccc3F)c3ccccc32)c1,-11.3%
6,O=C(COc1ccccc1Cl)NC(=S)Nc1ccccc1N1CCCC1,-15.7%
7,Cc1nc(NCc2cccnc2)c2c3c(sc2n1)CC(C)CC3 (configuration not stated),26.7% (active)
8,Cc1ccc2nc(-c3ccncc3)cc(C(=O)Nc3ccc4c(c3)OCCO4)c2c1,-19.5%
9,C=CCNC(=O)c1ccccc1NC(=O)COc1ccc(OC)cc1,-11.7%
10,COC(=O)c1ccc(C(=O)NC(=S)Nc2nc3c(s2)CCCC3)cc1,16% (active)
11,O=C(Nc1cccc(N=Cc2cc(Cl)cc(Br)c2O)c1)c1ccco1,22.4% (active)
12,CN1CCN(C(=S)NC(=O)c2ccc(C(C)(C)C)cc2)CC1,-16.2%
13,O=C1NCCN1Cc1ccccc1F,-11.9%
14,C=CCN(c1ccc(Cl)cc1)S(=O)(=O)c1cccc(C(=O)O)c1,4.4% (active)
15,CCOC(=O)C1=C(Cc2ccc(C)cc2)C(=O)c2ccccc2C1=O,-0.5%
16,COc1ccc(C(=O)NC(=S)NCCO)cc1Br,-13.1%
17,Cc1ccc(C(=O)N/N=C(/CC(=O)c2cccs2)C(F)(F)F)cc1,5.2% (active)
18,O=C(NCCCN1CCOCC1)c1ccc(CS(=O)(=O)Cc2ccccc2Cl)o1,-26.5%
19,CCCCCCc1c(O)nc(SCC(=O)O)[nH]c1=O,-23.9%
20,O=C(NCC1CCS(=O)(=O)C1)Oc1ccccc1 (configuration not stated),-12.4%
21,S=c1[nH]cc(Cc2ccccc2)s1,1.4% (active)
22,Oc1c(Cl)cc(Cl)cc1/C=N/c1ncn[nH]1,23.9% (active)
23,CCOC(=O)NC(=S)Nc1ccc(C(C)(C)C)cc1Br,2.1% (active)
24,Cc1ccc(S(=O)(=O)N2CCOCC2)cc1NC(=O)CSc1nc2ccccc2c(=O)n1Cc1ccccc1,-8.2%
25,CS(=O)(=O)Nc1cccc(-c2cn3ccccc3n2)c1,-6.5%

row,SMILES,"activity change, less the hit threshold"
1,COc1ccccc1C(=O)NNC(=O)C(=O)NCc1ccccc1,18.8% (active)
2,CCOc1cc(/C=C2/C(=O)ON=C2C)ccc1O,-11.8%
3,COc1cc(NC(=O)c2cc(-c3cccnc3)nc3ccc(C)cc23)c(OC)cc1Cl,-13.9%
4,COc1ccc(NC(=O)CC23CC4CC(CC(C4)C2)C3)cn1,44.4% (active)
5,Cc1nc2c(C(=O)NCCc3ccccc3)c[nH]n2c(=O)c1Cl,-7.3%
6,O=C(COc1ccccc1)Nc1ccc(F)cc1,-28.9%
7,O=C(CCc1ccccc1)Nc1nnc(-c2ccccn2)o1,-17.4%
8,COc1ccc(/C=C2\SC(=N)N(c3nccs3)C2=O)cc1OC,-16.2%
9,COc1cccc(C=NCCCN=Cc2cccc(OC)c2O)c1O,6% (active)
10,CCCOc1ccc(CN(CCC#N)C(=S)NC(=O)c2ccccc2)cc1,7.3% (active)
11,CC(=O)c1ccc(N2CCN(C(=O)Cc3ccccc3)CC2)c(F)c1,-28%
12,COC(=O)CSc1nc(N2CCCCC2)c2c(c1C#N)CCCC2,-6.4%
13,CCOc1ccc(OCC(=O)OCC(=O)N2CCN(C(=O)c3ccco3)CC2)cc1,-10.5%
14,OCCN1CCN(c2ncnc3c2sc2nc(N4CCOCC4)c4c(c23)CCC4)CC1,-19.1%
15,Oc1c(Cl)cc(Cl)cc1Sc1cc(Cl)cc(Cl)c1O,-1.7%
16,CCN(C(=O)c1cc2c(=O)[nH]c3ccc(C)cc3c2s1)c1ccccc1F,-7%
17,COc1ccc(OCC(=O)NNC(=O)C(=O)Nc2cc(OC)ccc2OC)cc1,15.9% (active)
18,COc1ccc(NC(=O)c2ccc(COCC(F)(F)C(F)F)cc2)cc1,-19.7%
19,C=CCn1c(=S)[nH]c2scc(-c3ccc(C)o3)c2c1=O,80.3% (active)
20,COc1ccc([N+](=O)[O-])cc1N(CC(=O)NCc1ccco1)S(C)(=O)=O,-12.1%
21,CCOc1ccc(NC(=O)c2ccc3c(c2)CCN3S(C)(=O)=O)cc1,-27.8%
22,O=c1cc(CN2CCN(S(=O)(=O)c3ccc4c(c3)OCCO4)CC2)c2ccc(O)cc2o1,-20%
23,CC(=O)CSc1ncnc2sc3c(c12)CCC(C)C3 (configuration not stated),89.9% (active)
24,Oc1c(Cl)cc(Cl)cc1C=Nc1ccc(Br)cc1,38.8% (active)
25,Nn1c(SCC(=O)Nc2ccc(F)cc2)nnc1C1CCCCC1,-23.5%

row,SMILES,"activity change, less the hit threshold"
1,O=C(NCCCN1CCCC1=O)c1ccc(OC(F)(F)F)cc1,-19.5%
2,CC(=O)c1c(C)[nH]c(-c2ccccc2)nc1=S,-7.7%
3,O=c1ccc(N=Nc2ccccc2)ccc1O,87.6% (active)
4,C=CCNC(=S)Nc1sc2c(c1C(=O)OCC)CC(C)(CC)OC2 (configuration not stated),15.9% (active)
5,COC(=O)c1ccc(/C=C/c2ccc3cccc(OC)c3n2)cc1,-22.1%
6,Cc1c(/C=C2\SC(=O)N(CC(=O)Nc3ccc4c(c3)OCO4)C2=O)c2ccccc2n1C,-15.7%
7,CC(NC(=O)COC(=O)C1CCC1)c1ccccc1 (configuration not stated),-21.4%
8,CCSc1nc2c(sc3ccccc32)c(=O)n1C(C)C,30.9% (active)
9,O=C(CN1CCCCCCC1)Nc1cccc(Cl)c1Cl,-20.9%
10,Cc1ccc(NC(=O)c2ccc(NC3=NC4CS(=O)(=O)CC4S3)cc2)cc1 (configuration not stated),-20.8%
11,CCN(CC)c1ccc(NC(=S)NC(=O)c2cccs2)cc1,-9.5%
12,O=C(O)c1ccc2c(c1)C(=O)N(c1cc([N+](=O)[O-])ccn1)C2=O,-1.1%
13,Cc1ccc(CNC(=O)CN2C(C)CCCC2C)cc1 (configuration not stated),-17%
14,CSc1nc(=S)cc(C)[nH]1,-1.9%
15,CC(C)CCn1c(=S)[nH]c2ncccc2c1=O,-3.7%
16,O=C(O)COc1ccccc1/C=C1\SC(=S)N(NC(=O)c2ccccc2O)C1=O,-12.9%
17,Cc1ccc2oc3c(c(=O)c2c1)C(c1cccs1)N(CCCN(C)C)C3=O (configuration not stated),7.1% (active)
18,COc1cccc(OC)c1OCCOCCN1CCN(C)CC1,-21%
19,Cc1cccc(N/C(N)=N/c2nc(C)cc(=O)[nH]2)c1,-13.7%
20,CCOC(=O)c1sc(=S)n2c1[nH]c(=O)c1ccc(C(=O)OC)cc12,79.4% (active)
21,Cc1cnc(NC(=O)CN2CCN(c3ccccc3F)CC2)s1,-16.9%
22,CCC(=O)N1CCCc2ccccc21,-20.5%
